{
  "source": "PubChem BioAssay",
  "note": "A number with no mark means an inactive call. Calls of active or inactive are those of the source.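 Rule for the calls: active = inhibition at or above 50% relative to wild type and mutant plate controls; inactive = inhibition below 50%.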 Peptide text beside a SMILES is read from it. * marks the point of attachment. Cbz = O=C(OCc1ccccc1)*",
  "data": [
    {"assay": "loss of swimming-algae plug formation – whole organism, Chlamydomonas reinhardtii, WT vs cilia-less mutant, absorbance, 96-well, primary screen (AID 463189);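 note: 0% = wild type cc124 cells in DMSO and 100% = ciliumless bld1 mutant cells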", "conditions": "Chlamydomonas reinhardtii gravitaxis, OD600 absorbance, 2 days; at 10 µM; hits give high values", "values": [
      {"compound": "Nc1ccc2c3c(cccc13)C(=O)NC2=O", "inhibition": "32.5%"},
      {"compound": "c1ccc2nc(C3=NCCN3)ccc2c1", "inhibition": "108% (active)"},
      {"compound": "C=C[C@H]1CN2CCC1C[C@H]2[C@H](O)c1ccnc2ccc(OC)cc12", "note": "(stereo not given in full)", "inhibition": "-14.7%"},
      {"compound": "C[C@H](NC(=O)/C(C#N)=C/c1ccc(O)c(O)c1)c1ccccc1", "inhibition": "-0.423%"},
      {"compound": "O=C(OCCN1CCOCC1)C1(c2ccccc2)CCCCC1", "inhibition": "2.35%"},
      {"compound": "NCCCC(=O)O", "inhibition": "-6.87%"},
      {"compound": "CCCCCCCCCCCCCCCCCC(=O)OC(CC(=O)O)C[N+](C)(C)C", "note": "(stereo not given)", "inhibition": "6.23%"},
      {"compound": "CC(C)NC[C@@H](O)COc1ccc(CC(N)=O)cc1", "inhibition": "-8.19%"},
      {"compound": "COc1cccc(C(=O)NCCN2CCN(c3ccc(Cl)cc3)CC2)c1", "inhibition": "0.497%"},
      {"compound": "Nc1nc(Cl)nc2c1ncn2[C@@H]1O[C@H](CO)[C@H](O)C1O", "note": "(stereo not given in full)", "inhibition": "1.82%"},
      {"compound": "C=C1C(=O)O[C@@H]2[C@H]3O[C@]3(C)CCC=C(C)CC[C@@H]12", "inhibition": "4.91%"},
      {"compound": "CC1=C(/C=C/C(C)=C/C=C/C(C)=C\\C(=O)O)C(C)(C)CCC1", "inhibition": "-3.51%"},
      {"compound": "CN(C)CC[C@@H](c1ccc(Br)cc1)c1ccccn1", "inhibition": "15%"},
      {"compound": "CC(C)=CCC/C(C)=C/CC/C(C)=C/CSc1ccccc1C(=O)O", "inhibition": "-8.73%"},
      {"compound": "O[Si](CCCN1CCCCC1)(c1ccc(F)cc1)C1CCCCC1", "note": "(stereo not given)", "inhibition": "-1.85%"},
      {"compound": "CO/N=C(\\C(=O)N[C@@H]1C(=O)N2C(C(=O)O)=C(CSc3nc(=O)c(O)nn3C)CSC12)c1csc(N)n1", "note": "(stereo not given in full)", "inhibition": "7.64%"},
      {"compound": "CC(C)C[C@H](N)CSSC[C@@H](N)CC(C)C", "inhibition": "6.54%"},
      {"compound": "CCCCCC[C@@H]([C@@H](C)O)n1cnc2c(N)ncnc21", "inhibition": "-0.492%"},
      {"compound": "CC(C(O)c1ccc(O)cc1)N1CCC(Cc2ccccc2)CC1", "note": "(stereo not given)", "inhibition": "1.86%"},
      {"compound": "N=C1Sc2ccccc2C2=NCCCN12", "inhibition": "9.36%"},
      {"compound": "CCN(CC)CCCC(C)Nc1c2ccc(Cl)cc2nc2ccc(OC)cc12", "note": "(stereo not given)", "inhibition": "16.9%"},
      {"compound": "CC(=O)[C@@]1(O)CC[C@H]2[C@@H]3CCC4=CC(=O)CC[C@]4(C)[C@H]3CC[C@@]21C", "inhibition": "-1.04%"},
      {"compound": "COc1cc2c(cc1OC)-c1cc(=Nc3c(C)cc(C)cc3C)n(C)c(=O)n1CC2", "inhibition": "10.5%"},
      {"compound": "CCn1cc(C(=O)O)c(=O)c2ccc(Cc3ccccc3)nc21", "inhibition": "6.19%"},
      {"compound": "CSc1ccc2c(c1)C(N1CCN(C)CC1)Cc1ccccc1S2", "note": "(stereo not given)", "inhibition": "0.427%"},
      {"compound": "CN1C(C)(C)CCCC1(C)C", "inhibition": "7.18%"},
      {"compound": "O=C(O)c1cccnc1C(=O)O", "inhibition": "3.76%"},
      {"compound": "CC(C)[C@H](NC(=O)OCc1ccccc1)C(=O)N[C@H](C=O)Cc1ccccc1", "note": "(Cbz-Val-Phe-aldehyde)", "inhibition": "6.09%"},
      {"compound": "Nc1ncnc2c1nc(Sc1ccc(Cl)cc1)n2C1OC2COP(=O)(O)O[C@@H]2[C@@H]1O", "note": "(stereo not given in full)", "inhibition": "9.99%"},
      {"compound": "Oc1cc(O)cc(/C=C/c2ccc(O)c(O)c2)c1", "inhibition": "0.047%"},
      {"compound": "CC1(C)CCC2=C(O1)c1ccccc1C(=O)C2=O", "inhibition": "153% (active)"},
      {"compound": "CCCCCN(CCCCC)C(=O)C(CCC(=O)O)NC(=O)c1ccc(Cl)c(Cl)c1", "note": "(stereo not given)", "inhibition": "-0.994%"},
      {"compound": "CCCCS(=N)(=O)CC[C@H](N)C(=O)O", "note": "(stereo not given in full)", "inhibition": "-0.592%"},
      {"compound": "COc1cc(C(O)C(=O)O)ccc1O", "note": "(stereo not given)", "inhibition": "2.56%"},
      {"compound": "CC(C)Cn1c(=O)n(C)c(=O)c2[nH]cnc21", "inhibition": "1.72%"},
      {"compound": "CCN1CCC[C@H]1CNC(=O)c1cc(S(N)(=O)=O)ccc1OC", "inhibition": "3.94%"},
      {"compound": "C[C@@]1(C2CCCC2)Cc2cc(OCC(=O)O)c(Cl)c(Cl)c2C1=O", "inhibition": "5.71%"},
      {"compound": "NC(N)=NC(N)=Nc1cccc(Cl)c1", "inhibition": "4.09%"},
      {"compound": "CN(C)CCCCSC(=N)N", "inhibition": "0.024%"},
      {"compound": "C#CCn1c(=O)c2c(ncn2C)n(C)c1=O", "inhibition": "3.25%"}
    ]}
  ]
}
